From PubChem
SK-BR-3 tox 24h = SK-BR-3 proliferation inhibitors, primary screen, cell-based, human, 24 h | viability, % at 10 µM | SK-BR-3 viability, CellTiter-Glo ATP luminescence; active compounds read low | 41,000 tested, 0.47% active;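 active = viability at or below the median of all test compounds minus 3 SD, in both replicates if run twice, cut at about 45% in these data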;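 note: 100% = median untreated cell wells and 0% = median positive control drug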
CatB inh = human cathepsin B inhibitors, primary screen, biochemical, fluorogenic substrate. 63,000 tested, 0.1% active. inhibition, %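 (tested at 10 µM)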. AID 453, 2006. purified cathepsin B, fluorescence; in the data active = inhibition above about 21%;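 note: 0% = enzyme with no compound and 100% = no enzyme blank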
Her2 expr inh = inhibitors of Her2 protein expression, primary screen, SKBR-3 cells, AlphaScreen, 66K library | 65,000 tested, 0.69% active | HER2 level % of control, % at 10 µM | AID 645, 2007 | SKBR-3 HER2 protein level, 18-24 h; active compounds read low;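 active = HER2 level under 5% of the carrier-only control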;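 note: 100% = DMSO carrier and 0% = 500 nM PU-H71 HSP90 inhibitor; lower value means stronger loss of Her2 protein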
Target sequence (P04626 whole entry, looked up): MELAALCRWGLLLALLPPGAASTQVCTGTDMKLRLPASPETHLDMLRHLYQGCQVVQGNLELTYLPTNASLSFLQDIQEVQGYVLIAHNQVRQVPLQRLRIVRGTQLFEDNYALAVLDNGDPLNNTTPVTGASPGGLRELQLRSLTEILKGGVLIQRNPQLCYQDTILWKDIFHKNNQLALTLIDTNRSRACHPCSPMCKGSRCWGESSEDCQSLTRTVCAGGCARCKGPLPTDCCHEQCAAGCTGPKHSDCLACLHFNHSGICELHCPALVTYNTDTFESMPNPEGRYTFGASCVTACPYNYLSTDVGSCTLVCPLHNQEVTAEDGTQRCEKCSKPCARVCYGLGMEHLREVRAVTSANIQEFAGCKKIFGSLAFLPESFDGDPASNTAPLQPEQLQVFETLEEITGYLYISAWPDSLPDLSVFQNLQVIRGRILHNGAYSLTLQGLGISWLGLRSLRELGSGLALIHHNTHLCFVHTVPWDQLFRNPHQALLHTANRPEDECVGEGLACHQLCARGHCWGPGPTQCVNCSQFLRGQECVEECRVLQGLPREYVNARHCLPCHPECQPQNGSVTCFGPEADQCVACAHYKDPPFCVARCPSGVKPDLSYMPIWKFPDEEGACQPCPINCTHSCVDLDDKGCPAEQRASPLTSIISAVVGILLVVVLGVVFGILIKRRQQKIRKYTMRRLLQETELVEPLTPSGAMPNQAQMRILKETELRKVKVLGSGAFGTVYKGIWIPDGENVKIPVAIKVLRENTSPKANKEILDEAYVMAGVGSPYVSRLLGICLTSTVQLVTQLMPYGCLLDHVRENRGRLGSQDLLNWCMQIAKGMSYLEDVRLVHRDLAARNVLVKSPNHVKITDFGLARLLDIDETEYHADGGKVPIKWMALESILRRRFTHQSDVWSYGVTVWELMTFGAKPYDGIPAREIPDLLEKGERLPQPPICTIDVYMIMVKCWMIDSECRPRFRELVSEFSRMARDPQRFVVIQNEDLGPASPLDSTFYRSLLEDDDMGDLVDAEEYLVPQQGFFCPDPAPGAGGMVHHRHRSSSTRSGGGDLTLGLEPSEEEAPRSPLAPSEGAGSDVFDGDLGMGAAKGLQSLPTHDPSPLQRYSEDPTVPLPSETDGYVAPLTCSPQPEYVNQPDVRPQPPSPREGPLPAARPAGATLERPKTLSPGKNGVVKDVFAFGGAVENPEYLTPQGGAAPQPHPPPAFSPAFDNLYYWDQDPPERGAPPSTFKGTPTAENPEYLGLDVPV
CatB mixtures = cathepsin B inhibitors from pooled compounds, primary screen, biochemical, compound mixtures, AMC fluorescence; AID 488, 2006; P07858; Purified cathepsin B, AMC dipeptide fluorescence; 62,000 tested, 0.06% active; inhibition, %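 (ten-compound pools at 5 µM per compound and 50 µM total)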; in the data active = inhibition above about 22%, passing the limit was not always enough;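 note: 0% = enzyme without compound and 100% = no enzyme blank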
CatS inh = inhibitors of human cathepsin S, biochemical, compound mixtures; P25774; recombinant cathepsin S, AMC dipeptide fluorescence, pooled mixtures; inhibition, %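 (tested at 5 µM per compound within 10-compound mixtures)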; 62,000 tested, 0.06% active; AID 501, 2006; in the data active = inhibition above about 32%, passing the limit was not always enough;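 note: 0% = enzyme without compound and 100% = blank without enzyme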
CatL block = inhibitors of human cathepsin L, biochemical. inhibition, %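 (tested at 10 µM)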. 58,000 tested, 0.17% active. purified cathepsin L, fluorogenic substrate, fluorescence; in the data active = inhibition above about 45%;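 note: 0% = enzyme with no compound and 100% = no enzyme blank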
* marks the source's active call; other numbers are inactive results; ? = inconclusive; . = no result shown. In the library only some 1.1% were active in any assay of this set; here they are far more common.

SMILES	SK-BR-3 tox 24h	CatB inh	Her2 expr inh	CatB mixtures	CatS inh	CatL block
CN1CCN(CCCNc2nc3ccccc3c3nc(-c4ccccc4)nn23)CC1	.	-3	-10*	6	-5	-5
CCCCS(=O)(=O)/C=C\C=C/S(=O)(=O)CCCC	38*	3	-17*	1	-8	-12
CCC(C)NC(=O)C1CCC(=O)N(c2ccc3c(c2)OCO3)C1c1ccc(OC)cc1 (stereo unspecified)	.	-2	76	-1	1	-5
Cc1cccc(N(CC(=O)NC2CCCCC2)C(=O)CCC(=O)Nc2cc(C)ccn2)c1	99	4	78	13	.	5
CCOc1ccc(NC(=O)C/C(N)=N/O)cc1	78	4	-21*	1	-5	6
Cc1ccc(-c2nn3c(C)nnc3s2)cc1NC(=O)c1ccc(-c2cccc(Cl)c2)o1	33*	-2	16	-7	-4	8
O=C(Nc1ccccc1OC(F)F)c1ccc(Br)o1	87	2	69	2	4	0
CNC(=O)CN(C#N)c1nc(N(C)C)nc(N(C)C)n1	90	0	-20*	2	17	1
CC(=O)c1sc2nc(-c3cccs3)cc(C(F)(F)F)c2c1N	108	-1	-2.8*	9	5	-45
COc1cccc(NC2=NCC(=O)N2Cc2cccs2)c1	104	-2	102	4	-1	73*
COC(=O)c1cc(Br)c(=O)n(Cc2ccc(OC)c(OC)c2)c1	96	7	94	1	-1	9
CCOC(=O)c1sc(=S)n(-c2cc(F)ccc2F)c1N	.	7	106	0	-4	104*
COc1cccc(NC(=O)c2nnn(Cc3ccc(Br)cc3F)c2N)c1	.	-3	87	3	0	38
CCCCCNC(=O)C(C#N)c1nc2ccccc2nc1N1CCCC1 (stereo unspecified)	74	3	-23*	1	-8	-8
O=C(CN1CCC(c2nc3ccccc3s2)CC1)NCc1cccs1	94	1	-13*	3	-1	-2
COc1cccc(N2CCN(Cc3coc4c(Cl)cc(Cl)cc4c3=O)CC2)c1	.	-2	82	5	18	21
Cc1cccc(OCCNc2nc3c(c(=O)n(C)c(=O)n3C)n2C)c1	.	1	63	-7	5	17
Cc1nn(-c2ccccc2)c2[nH]c(=O)c(CNc3ccc4c(c3)OCCO4)cc12	81	-2	64	-2	1	13
C=CCSC1=N/C(=C\c2ccc3c(c2)OCO3)C(=O)S1	94	-3	81	4	-6	-11
O=C(C(Cc1ccccc1)N1C(=O)C2C3C=CC(C3)C2C1=O)N1CCCCCC1 (stereo unspecified)	.	1	114	-2	-5	-14
CCOC(=O)c1sc(=NC(=O)c2ccc(S(=O)(=O)N3CC(C)OC(C)C3)cc2)n(C)c1C (stereo unspecified)	83	43*	58	2	-2	-14
C=COCCNC(=O)C1CC(=O)N(c2ccc(C)cc2)C1 (stereo unspecified)	85	2	117	1	-11	-7
OC(CN1CCN(c2ccccc2)CC1)c1c[nH]c2ccccc12 (stereo unspecified)	115	-1	89	2	-4	-9
Cc1ccc(Cl)cc1N1CCN(C(c2ccc(C#N)cc2)c2nnnn2C2CCCC2)CC1 (stereo unspecified)	97	0	85	6	7	7
COc1ccc(CC(=O)Nc2cccc(-c3nnc(-c4cccc(C)c4)o3)c2)cc1OC	?	6	-0.4*	2	-2	-2
COc1ccc(NC2=NCCC(=O)N2Cc2cccs2)cc1	89	0	86	-2	-3	0
O=C(NCc1ccco1)C(Cc1ccccc1)N1C(=O)C2C3C=CC(C3)C2C1=O (stereo unspecified)	.	5	100	0	12	54*
COc1ccc(Cl)cc1C(=O)Nc1ccccc1N1CCN(C)CC1	79	2	-18*	2	-2	8
COC(=O)CN(C#N)c1nc(SC)nc(N(C)C)n1	.	1	70	2	13	9
O=C(CCN1C(=O)c2cccnc2C1=O)NC1CCCCCC1	80	5	-17*	-1	3	3
